# How the values were obtained:
# Assay type in all cases: functional
# [1] = biological target: Solute carrier family 2, facilitated glucose transporter member 1 (Homo sapiens) (UniProt P11166); assay: ST_JUDE_LEISH: Cytotoxicity at 2uM final concentration against transgenic Leishmania Mexicana promastigotes LmGLUT1 that are glucose transport deficient and complemented with the human glucose transporter GLUT1. Activity is measured by DNA content using SYBR green in vitro
# [2] = biological target: Hexose transporter 1 (Plasmodium falciparum) (UniProt O97467); assay: ST_JUDE_LEISH: Cytotoxicity at 2uM final concentration against transgenic Leishmania Mexicana promastigotes LmPfHT that are glucose transport deficient and complemented with the Plasmodium falciparum hexose transporter. Activity is measured by DNA content using SYBR green in vitro
# [3] = biological target: Glucose transporter (Leishmania mexicana) (UniProt O61059); assay: ST_JUDE_LEISH: Cytotoxicity at 2uM final concentration against transgenic Leishmania Mexicana promastigotes LmGT2 that are glucose transport deficient and complemented with the L. Mexicana glucose transporter 2. Activity is measured by DNA content using SYBR green in vitro
# Solute carrier family 2, facilitated glucose transporter member 1 (Homo sapiens), sequence (P11166 whole entry): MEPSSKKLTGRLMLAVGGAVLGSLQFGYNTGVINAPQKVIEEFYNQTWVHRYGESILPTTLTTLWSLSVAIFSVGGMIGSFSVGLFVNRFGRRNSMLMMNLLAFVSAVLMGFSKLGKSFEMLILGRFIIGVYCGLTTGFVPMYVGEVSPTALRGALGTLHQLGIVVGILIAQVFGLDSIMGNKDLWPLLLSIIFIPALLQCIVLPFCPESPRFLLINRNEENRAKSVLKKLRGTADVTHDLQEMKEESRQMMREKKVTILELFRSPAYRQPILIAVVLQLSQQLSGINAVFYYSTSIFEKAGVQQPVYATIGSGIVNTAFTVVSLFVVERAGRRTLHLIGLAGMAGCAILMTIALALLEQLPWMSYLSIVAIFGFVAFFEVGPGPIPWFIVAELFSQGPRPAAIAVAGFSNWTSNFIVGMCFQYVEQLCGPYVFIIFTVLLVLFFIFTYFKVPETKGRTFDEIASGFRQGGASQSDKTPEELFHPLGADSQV
SMILES,inhibition [1],inhibition [2],inhibition [3]
CC(C)(C(=O)Nc1ccc(C2CCC(NCC3CC3)CC2)c(Cl)c1)c1cccc(OC(F)F)c1 (stereo not drawn),9.94%,8.75%,9.65%
CC1CCC(NCc2ccc3c(CNC4CCC(C)CC4)c(O)ccc3c2O)CC1 (stereo not drawn),1.24%,-0.12%,-1.56%
CCN(CCCN1CCCCC1)c1cc(C)nc(Nc2cccc3c2CCCC3)n1,3.95%,2.39%,1.57%
COc1ccc(C2CC(c3cccs3)=NN2C(=O)COc2cccc3c2CCCC3O)cc1OC (stereo not drawn),-1.84%,-0.04%,4.14%
Oc1cccc2c1CC(NCc1ccccc1)CC2 (stereo not drawn),1.86%,1.22%,2.32%
CCN1CCN(CCCCNc2c3ccccc3nc3ccccc23)CC1,20.5%,8.76%,10.7%
C=C1N(C)c2cc([N+](=O)[O-])c(N)cc2C1(C)C,0.68%,-0.1%,-1.11%
CCc1cn2c3c(cc(C(=O)N[C@@H](Cc4ccccc4)[C@H](O)CNCC(C)C)cc13)N(C)S(=O)(=O)CC2,3.97%,4.71%,3.3%
CC(C)(C)c1ccc(NC(=O)c2ccc(CN3CCCN(Cc4cccc(C#N)c4)CC3)cc2)cc1,6.54%,7.31%,4.99%
Cn1cc(-c2ccccc2C(=O)O)c(=O)c2cc(Cl)ccc21,2.25%,1.87%,2.49%
CCCc1ccc(C(=O)N2C(c3nccs3)C(C(N)=O)CC2(CC(C)C)C(=O)O)cc1 (stereo not drawn),1.38%,2.07%,0.37%
CCOc1ccc(-c2nc(NC(=O)COc3ccc(OC)cc3)sc2C)cc1,9.63%,10%,10.1%
c1ccc(Oc2ccc(Nc3ccnc(Nc4cccc(CNCCCN5CCOCC5)c4)n3)cc2)cc1,-3.58%,-2.31%,-1.79%
O=S(=O)(Nc1cccc(CCN2CCCCC2CCN2CCCC2)c1)c1ccc2ccccc2c1 (stereo not drawn),0.63%,-0.31%,-3.3%
COC(=O)c1cccc(NC(=O)NC2CCN(c3ccnc(Nc4ccc(OC)cc4)n3)C2)c1 (stereo not drawn),0.29%,0.86%,0.1%
COc1cccc(Nc2nc(Nc3cccc(C#N)c3)cc(C(F)(F)F)n2)c1,6.5%,6.64%,6.05%

SMILES,inhibition [1],inhibition [2],inhibition [3]
O=c1cc(NCCCCNCc2cccc(C(F)(F)F)c2)[nH]c2ccccc12,9.62%,7.88%,5.78%
O=S(=O)(Nc1cccc(CCN2CCC(N3CCCCC3)CC2)c1)c1ccc(Oc2ccccc2)nc1,3.37%,4.85%,5.38%
O=C(/C=C/c1ccc(Cl)c(Cl)c1)NCCCCCN1CCC(NC(=O)Nc2ccc(Br)cc2)CC1,-0.66%,-0.06%,-0.46%
COc1cc2nc(N3CCC(CNC(=O)c4ccc(-c5ccccc5)cc4)CC3)nc(N)c2cc1OC,1.43%,1.28%,0.24%
CCOc1c(OC)ccc2c1CCN(CCN1CCC(CNC(=O)c3ccc(-c4ccc(C(F)(F)F)cc4)cc3)CC1)C2,-1.88%,-0.64%,0.24%
COc1cc(C(=O)Nc2cccc(-c3nc4ccccc4[nH]3)c2)cc(OC)c1OC,4.34%,1.94%,-3.56%
O=C(NCCc1cccc(F)c1)c1ccc(N2CCN(c3ccncc3)CC2)cn1,8.21%,4.37%,6.9%
Cc1ccc2c(=NN=Cc3cccc(Cl)c3)cc(C)[nH]c2c1,0.92%,0.93%,1.04%
O=C(Nc1ccc(-c2nc3ccccc3[nH]2)cc1)c1cccc([N+](=O)[O-])c1,1.01%,-1.86%,-1.09%
CCCc1cc(NC2CCN(C)CC2)nc(Nc2ccc(F)cc2)n1,10%,6.83%,5.22%
COc1cccc(C(=O)C2CC2CN(C)CC(O)c2cc(C)c(OC)cc2C)c1 (stereo not drawn),1.05%,-1.24%,0.15%
CN(Cc1cccc(C#N)c1)C1CCN(c2cc(NC(=O)c3ccc(F)cc3)ccn2)CC1,3.29%,2.12%,4.06%
Cc1cccc2nc(-c3ccc(-c4ccc(CN5CCN(CCC#N)CC5)cc4)cc3)[nH]c12,15.7%,14.1%,11.8%
Cc1cccc(C=NN=c2cc(C)[nH]c3ccc(F)cc23)n1,6.63%,6.71%,4.02%
Cc1cc(NC(=O)NCCN2CCC(NC(=O)c3ccc(C(F)(F)F)cc3)CC2)c2ccccc2n1,0.67%,0.01%,-0.57%
